High-throughput results as filed in PubChem BioAssay.
Compounds with a hit are over-represented: about 1.6% of the library has one in this group of screens.
KCNQ2 block: rat KCNQ2 potassium channel inhibitors, primary screen, cell-based, CHO-K1, FluxOR thallium flux, B-score. Potassium voltage-gated channel subfamily KQT member 2 (Rattus norvegicus), O88943. 20 min; active compounds read low. B-score at 10 µM. 310,000 compounds, 1.1% hits. AID 2156, 2009;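 active = fluorescence ratio B-score at most minus 3 library SDs, with starting brightness B-score within 2 library SDs, cut at about -5.5 in these data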
Target sequence (O88943 whole entry, looked up): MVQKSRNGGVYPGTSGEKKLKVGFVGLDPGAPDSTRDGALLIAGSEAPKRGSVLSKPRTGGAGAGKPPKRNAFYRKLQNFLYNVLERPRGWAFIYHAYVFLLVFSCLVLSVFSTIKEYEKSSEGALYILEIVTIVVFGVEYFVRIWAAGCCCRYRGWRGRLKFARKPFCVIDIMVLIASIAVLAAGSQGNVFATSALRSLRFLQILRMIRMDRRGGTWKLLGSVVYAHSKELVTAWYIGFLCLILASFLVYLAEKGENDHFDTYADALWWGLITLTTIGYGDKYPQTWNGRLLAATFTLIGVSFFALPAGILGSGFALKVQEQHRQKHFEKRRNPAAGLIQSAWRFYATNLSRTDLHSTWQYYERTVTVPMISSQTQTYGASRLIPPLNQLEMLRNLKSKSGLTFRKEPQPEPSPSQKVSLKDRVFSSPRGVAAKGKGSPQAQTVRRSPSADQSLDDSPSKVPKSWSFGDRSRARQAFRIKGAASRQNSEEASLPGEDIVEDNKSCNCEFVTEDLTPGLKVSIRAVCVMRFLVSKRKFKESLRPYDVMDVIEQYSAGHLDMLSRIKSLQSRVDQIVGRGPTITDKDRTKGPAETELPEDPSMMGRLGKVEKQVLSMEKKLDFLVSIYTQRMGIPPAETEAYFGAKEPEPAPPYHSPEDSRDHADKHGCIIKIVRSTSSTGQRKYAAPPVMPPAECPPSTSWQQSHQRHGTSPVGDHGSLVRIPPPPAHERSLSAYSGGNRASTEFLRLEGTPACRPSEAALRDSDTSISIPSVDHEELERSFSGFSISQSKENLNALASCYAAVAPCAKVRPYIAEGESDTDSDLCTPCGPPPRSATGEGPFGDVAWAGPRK
KCNQ2 enhance: potentiators of rat KCNQ2 potassium channel; CHO-K1 KCNQ2, FluxOR thallium flux fluorescence; active compounds read high; B-score at 10 µM; 310,000 compounds, 0.54% hits; Potassium voltage-gated channel subfamily KQT member 2 (Rattus norvegicus), O88943;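 active = fluorescence ratio B-score at least 3 SD of library B-scores, with initial fluorescence B-score within 3 of them, cut at about 5.3 in these data; same plate scores as AID 2156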;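 also: B-score of peak minus minimum over baseline fluorescence ratio after K+ and Tl+ stimulus; positive B-score means potentiation of KCNQ2 with more thallium influx and brighter signal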
Numbers without * were called inactive; i = inactive; . = not tested or not shown.

SMILES | KCNQ2 block | KCNQ2 enhance
Cc1ccc(O)c(C2=Nc3ccccc3N=C(c3cccs3)C2)c1 | -5.59* | -5.59
CNC(=O)CSCc1cnn(-c2ccccc2)c1-n1cccc1 | i | 0.39
CCOc1ccc(N(CC(=O)N2CCN(c3ccc(F)cc3)CC2)S(=O)(=O)c2c(C)noc2C)cc1 | i | .
O=[N+]([O-])c1ccc(Nc2ccccc2F)nc1 | i | 5.35*
Cc1ccsc1C(=O)N(CC(C)C)c1c(N)n(Cc2ccccc2)c(=O)[nH]c1=O | i | 1.01
Cc1ccccc1Cn1cc(S(=O)(=O)c2ccc(C(C)C)cc2)c(=O)c2cc3c(cc21)OCO3 | i | .
Cc1ccc2c(c1)N(C(=O)CCC(=O)Nc1ccccc1Br)CC(C)O2 (configuration not stated) | i | .
COC(=O)Cn1c(CN2CCN(C(=O)c3ccco3)CC2)nc2c1c(=O)n(C)c(=O)n2C | i | .
CCCCN(C)CC(O)Cn1cc(/C=C/C(=O)c2ccc(OCC)cc2)c2ccccc21 (configuration not stated) | -6.74* | -6.74
COc1ccc(OC)c(NC(=S)N2CCC(C(O)(c3ccccc3)c3ccccc3)CC2)c1 | i | 5.89*
Cc1c(Cl)cccc1NC(=O)C1CC2CCC1C2 (configuration not stated) | i | 3.79
Cc1ccccc1OCC(=O)Nc1ccccc1N1CCC(C)CC1 | -6.2* | -6.2
CCc1nc(N2CCCCC2C)c2oc3ccccc3c2n1 (configuration not stated) | -7.47* | -7.47
Cc1cc([N+](=O)[O-])ccc1NC(=O)CSc1nncn1-c1cccnc1 | i | 0.19
N#CC1=C(SCC(=O)NCc2ccccc2)NC(=O)CC1c1ccco1 (configuration not stated) | i | 0.02
Cn1ncc(C#N)c1/N=C/N(Cc1ccccc1)Cc1ccccc1 | -5.71* | -5.71
CCOc1ncccc1C(=O)NC(C)CCc1ccccc1 (configuration not stated) | i | 2.34
CC1CCC(C(C)C)C(OC(=O)COC(=O)c2cc(O)ccc2N)C1 (configuration not stated) | i | 0.16
Cc1ccccc1CC1CCN(CCCNC(=O)Nc2ccccc2)CC1 | i | .
Clc1ccc(-c2nnc(-c3ccccc3)c(-c3ccccc3)n2)cc1 | -6.24* | -6.24
N=C1/C(=C\c2ccc(-c3cc(Cl)cc(Cl)c3)o2)C(=O)N=C2SC=C(c3ccccc3)N12 | i | 0.75
Cc1ccc(Nc2nc(-c3ccc(C)cc3)c(CC(=O)O)s2)cc1 | i | 1.71
FC(F)(F)c1cccc(Cn2c3[n+](c4ccc(C(F)(F)F)cc42)CCCCC3)c1 | i | .
O=C(Nc1ccc2c(c1)CCCN2C(=O)c1cccs1)c1c(F)cccc1Cl | i | 0.16
Cc1c(NC(=O)C2CCCCC2)cc(C(=O)N2CCOCC2)cc1[N+](=O)[O-] | i | 0.79
SMILES | KCNQ2 block | KCNQ2 enhance
CCOC(=O)c1c(NC(=O)/C=C/C(=O)O)sc(C)c1-c1ccc(C(C)(C)C)cc1 | i | 7*
Clc1ccc(-c2nnc(-c3ccccc3)c(-c3c[nH]c4ccccc34)n2)cc1 | i | 1.13
NS(=O)(=O)c1ccc(NC(=O)CSc2cn[nH]n2)cc1 | i | .
CCC(=O)Nc1ccc(N2CCCCC2)c(C(=O)Nc2ccc(OC)cc2)c1 | i | 1.28
Cc1ccc(NC(=O)CN(C)CC(=O)Nc2ccccc2-c2ccccc2)cc1 | i | .
CCOC(=O)C1=C(N)OC2=C(C(=O)CC(C)(C)C2)C1C1CCCCC1 (configuration not stated) | -7.46* | -7.46
Cc1ccc(CNC(=O)C2CCC(=O)N(CCc3cccc(F)c3)C2)cc1 (configuration not stated) | i | 0.03
C=C1CCN([C@@H](Cc2ccccc2)C(=O)NCc2ccc(Cl)c(Cl)c2)S(=O)(=O)c2ccccc21 | -6.18* | -6.18
CCOC(=O)c1cc(C(C)(C)C)oc1CNC(=O)c1c(C)oc2c1CCCC2 | -6.07* | -6.07
COc1ccccc1/C=C(/CC(=O)NCc1ccc(F)cc1)c1nc2ccccc2s1 | -6.76* | -6.76
Fc1ccc(COc2ccc(Br)cc2CNCc2ccncc2)cc1 | i | .
Cc1ccc(NC(=S)N2CCCCC2)cc1C | i | .
COC(=O)c1c(NC(=O)c2ccc(C)c(S(=O)(=O)Nc3ccccc3C)c2)sc2c1CCCC2 | i | .
Cc1ccccc1-c1nc(CN2CCCC(C(=O)NCCCN3CCOCC3)C2)c(C)o1 (configuration not stated) | i | 0.91
O=S1(=O)C=C(Oc2ccc3ccccc3c2)c2ccccc21 | -6.11* | -6.11
CCOC(=O)COc1ccc2ccccc2c1/C=C/[N+](=O)[O-] | i | .
Cc1sc(NC(=O)CN2CCOCC2)c(C(=O)c2ccccc2)c1C | i | .
O=C(COC(=O)c1cc(Br)ccc1O)Nc1cccnc1Cl | i | 0.51
CCn1c(=O)c(C(=O)NCc2ccc(OC)cc2)c(O)c2ccccc21 | i | .
O=C(COc1ccc(Br)cc1)N1CCc2ccccc2C1 | -6.52* | -6.52
COc1cc(/C=C(\C#N)C(=O)N2CCOCC2)cc(Br)c1O | i | .
COc1ccc(S(=O)(=O)N(CC(N)=O)C2CCCCC2)cc1Cl | -5.73* | -5.73
CCN(CC(=O)Nc1ccccc1C(F)(F)F)C(=O)c1ccccc1Cc1ccccc1 | i | .
O=C(NC(NCc1cccnc1)C(Cl)(Cl)Cl)c1cccc2ccccc12 (configuration not stated) | -6.28* | -6.28
Cc1cc2oc(=O)cc(CN3CCc4ccccc43)c2cc1Cl | -6.42* | -6.42
SMILES | KCNQ2 block | KCNQ2 enhance
Cn1c(CSc2ncccn2)nnc1SCC(=O)N1CCCC1 | -6.3* | -6.3
CCCCN(C(=O)/C=C/c1ccccc1)C1CCS(=O)(=O)C1 (configuration not stated) | i | 0.07
Cc1ccc(NC(=O)/C(=C/c2cccc([N+](=O)[O-])c2)NC(=O)C2CCCCC2)cc1 | i | 0.49
CC(=O)Nc1ccc(NC(=O)c2ccccc2N(C)S(=O)(=O)c2ccccc2)cc1 | i | .
CC1=NN(C(=O)c2ccccc2Br)C(O)(c2ccc(Cl)cc2)C1 (configuration not stated) | i | 1.63
C/C(=N\NC(=O)c1c(Cl)cnn1C)c1cccnc1 | i | 1.74
COc1ccc(/C=N/N2CCN(c3ccccc3OC)CC2)cc1OC | i | 0.01
C/C(=N\NC(=O)c1ccoc1C)c1cccc2ccccc12 | i | 11.7*
COc1ccc(Br)cc1/C=N/n1nnnc1N | i | .
CC(=O)Nc1nc(-c2cccc3ccccc23)cs1 | i | 0.01
Cc1ccccc1OCC(=O)Nc1ccccc1-c1ccccc1NC(=O)COc1ccccc1C | -5.61* | -5.61
CC(O)CNc1nc2sc3c(c2c(=O)n1Cc1ccco1)CCCCC3 (configuration not stated) | i | 1.02
COc1cccc2sc(/N=C/N(C)C)nc12 | i | .
N=c1n(Cc2ccccc2)c2ccccc2n1CC(O)COc1ccc(Cl)cc1Cl (configuration not stated) | -5.98* | -5.98
CC(C)(C)c1ccccc1N=Cc1ccc2ccccc2n1 | -6.41* | -6.41
O=C(NCCC1CCCCN1S(=O)(=O)c1ccccc1)C(=O)NCc1ccc(F)cc1 (configuration not stated) | i | .
COc1ccc(NC(=O)CSCC(=O)Nc2cc(Cl)ccc2N2CCOCC2)cc1 | i | 4.65
COC(=O)c1nn(-c2ccccc2)c(Sc2ccc(Cl)cc2)c1/C=N/O | i | .
COc1ccc(Br)cc1CN1CCC(N2CCCC2)CC1 | i | .
